mHTT-CaM PPI inh: mutant huntingtin-calmodulin interaction inhibitors – biochemical, AlphaScreen, primary screen; AlphaScreen His-mHTT/GST-CaM binding, luminescence; inhibition, % at 15 µM; hit rate 3.6% among 190,000
Pf apPOL block: Pf-apPOL inhibitors, biochemical, fluorescence; hit rate 0.25% among 210,000; Recombinant Pf-apPOL, molecular beacon fluorescence, 1.5 h; AID 1794808, 2022; Plasmodium falciparum apicoplast DNA polymerase (apPOL); inhibition, % at 10 µM
Numbers stand for hits; - = inactive; . = not tested or not shown. This excerpt belongs to a sample that is enriched for hits. Rule as the data show it: active = inhibition above about 50%; inactive = the rest.

SMILES	mHTT-CaM PPI inh	Pf apPOL block
NCc1csc2c1CCCC2	-	.
COc1ccc(C)cc1NC(=O)NC1CCCCC1	-	-
Cc1ccc(Cl)cc1NC(=O)N1CC2CCCN2c2ccccc21 (centres undefined)	-	-
Cc1ccc(C2CC(c3ccccc3)=NN2C(=O)CN2CCOCC2)cc1 (centres undefined)	-	-
COc1ccccc1-c1nc2ccc(C)cn2c1NC(=O)C1CCCCC1	-	-
CCn1ccc2oc(C)c(C(=O)N3CCCCCC3)c2c1=O	-	-
O=C(NNC(=O)c1cnccc1C(F)(F)F)c1ccc(OC(F)(F)F)cc1	.	-
COCc1[nH]nc2c1C(c1cccc(O)c1)C(C#N)=C(N)O2 (centres undefined)	-	-
O=C(Nc1nc(-c2ccccn2)cs1)c1ccc(Br)s1	100.0	-
COc1ccc2c(c1)N1CCN(c3ccccc3OC)CC1C(C(=O)NC1CC1)C2 (centres undefined)	59	-
Cc1nc(-c2cccc(NC(=O)c3cccc(Oc4ncccn4)c3)c2)cs1	-	-
Cc1[nH]nc(-c2ccc(O)cc2O)c1Oc1ccccc1F	-	-
O=c1/c(=C/c2ccccc2F)sc2nc(-c3ccc(Br)cc3)nn12	-	-
COc1ccc(-c2cc3n(n2)CCCN(Cc2ccoc2)C3)cc1	-	-
CCC[C@H]1[C@@H](OC(=O)N2CCOCC2)CC[C@@]23CCCN2C(=O)CCC[C@@H]13	-	-
O=C1/C(=C/c2ccc([N+](=O)[O-])cc2)C=C(c2ccccc2)N1c1ccc(O)cc1	59.0	-
COCCNC(=O)N1CCC2(CC1)Nc1cc(F)ccc1-n1cccc12	-	-
COc1ccccc1NC(Nc1ccccc1OC)=C(/C=C(\Cl)[N+](=O)[O-])[N+](=O)[O-]	73	-
COC(=O)C(C)NC(=O)N1CCC2(CC1)Nc1ccccc1-n1cccc12 (centres undefined)	55	-
COc1ccccc1N1CCN(C(=O)c2ccc(CSc3ccccc3)cc2)CC1	68	-
CCc1nc2c(c(=O)n1CC(=O)NCc1ccc(OC)cc1)CN(Cc1ccccc1)CC2	-	-
O=S(=O)(c1ccccc1Br)N(Cc1ccccc1)CC(O)COCc1ccccc1 (centres undefined)	98.2	-
COc1ccccc1[C@H]1C(c2ccc(F)cc2)=NN(c2ccccc2)[C@@H]1CO	67	-
O=C(Cc1c[nH]c2ncccc12)NCc1ccccc1	-	-
COc1cccc(-c2nc3cc(NC(=O)Cc4ccccc4)ccc3o2)c1	-	-
SMILES	mHTT-CaM PPI inh	Pf apPOL block
O=C(c1cccc(F)c1)N1CCC(NS(=O)(=O)c2ccc(Cl)cc2)CC1	-	-
O=C(c1ccccc1)N1CCc2c(nc3cc(-c4ccccc4)[nH]n3c2=O)C1	-	51
Cc1ccc(C)n1-c1ccc(S(N)(=O)=O)cc1	74.9	-
COc1ccc(OC)c(CN2CCc3nc(Nc4ccc(F)cc4)ncc3C2)c1	61.2	-
Cc1ccc(C)c(NC(=O)Cc2nc(-c3ccccc3)n[nH]2)c1	-	-
COc1cc(C2C=C(c3ccc(Cl)cc3)Nc3ncnn32)cc(OC)c1OC (centres undefined)	76	-
COCCc1nc(C2CCN(Cc3ccco3)CC2)n[nH]1	-	-
O=C(NCC1(c2ccccc2)CCCOCC1)c1ccccc1F (centres undefined)	-	-
O=C1c2cccc(Cl)c2C(=O)c2cccc(Cl)c21	-	-
CCOc1ccc2c(c1)-c1c(sn(-c3ccc(OC)cc3)c1=S)C(C)(C)N2	94	.
O=C(NCCc1c[nH]c2ccc(OCc3ccccc3)cc12)c1ccc(Cl)cc1	73	-
N#CC(=CN1CCN(Cc2ccccc2)CC1)S(=O)(=O)c1ccc(Cl)cc1	.	-
CC1CCN(c2nccc(C(=O)N3CCN(c4cccc(Cl)c4)CC3)n2)CC1	-	-
c1ccc2c3c([nH]c2c1)CN(Cc1ccc2c(c1)OCO2)CC3	-	-
Cn1nc(C(=O)NCc2ccc3c(c2)OCO3)c2c1CCN(C(=O)Cc1cccs1)C2	54.0	-
CCOCC(=O)Nc1ccc(-c2ccc(S(C)(=O)=O)nn2)cc1	-	-
COc1ccccc1N1CCN(c2ccc([N+](=O)[O-])c3cccnc23)CC1	-	-
CN1C(=O)C2CCCCN2c2ccc(C(=O)N3CCN(c4ccccn4)CC3)cc21 (centres undefined)	-	-
NNc1nccc(Nc2ccccc2C(=O)O)n1	100	-
CCNC(=S)NN1CCOCC1	-	.
NC(=O)c1ccc(N=Cc2ccc([N+](=O)[O-])cc2)cc1	-	-
CCOC(=O)C1CCN(Cc2cc(=O)oc3cc(OC)ccc23)CC1	-	-
CCc1nc(C2CCCN(C(=O)CCc3c[nH]c4ccccc34)C2)n[nH]1 (centres undefined)	-	-
Cc1ccc(C(=O)N2CCC(n3c(-c4ccoc4)nc4cccnc43)C2)cc1C (centres undefined)	-	-
COC(=O)C1=CN(C2CC2)c2cc(N3CCCCCC3)c(F)cc2S1(=O)=O	-	-
SMILES	mHTT-CaM PPI inh	Pf apPOL block
COc1ccc(/C=C/C(=O)NCCc2cc3c(C)ccc(C)c3[nH]c2=O)cc1OC	-	-
CC1CCN(CC(=O)N2N=C(c3ccccc3Cl)CC2c2cccn2C)CC1 (centres undefined)	84	-
FC(F)(F)c1cccc(N=Cc2c(-c3ccccc3)nc3n2CCS3)c1	.	-
CCNC(=O)N1CCCC(c2cccc(C(=O)NCc3cccnc3)c2)C1 (centres undefined)	-	-
Cc1sc2ncnc(Nc3ccc(N4CCCCC4)cc3)c2c1C	-	-
CC1=Nc2ccccc2C1=Cc1sc(=O)n(-c2ccccc2)c1O	-	-
Cc1cc(N2CCCCC2)nc2ccc(NC(=O)/C=C/c3cccnc3)cc12	-	-
CCCCC[C@H](C)N1C[C@H](COCc2ccccc2)Oc2cc(N3CC[C@@H](N(C)C)C3)ccc2S1(=O)=O	100	-
COC(=O)Cn1c(=O)c2c(nc3n(-c4cc(Cl)ccc4OC)c(C)cn23)n(C)c1=O	-	-
CC1=Nc2ccccc2C1=Cc1c(O)n(-c2cccc(Br)c2)c(=O)[nH]c1=O	96	-
COc1ccc(CCN2COc3ccc4c(=O)c(-c5ccccc5)coc4c3C2)cc1	-	-
COc1ccc(C2CC3(C)CC(=O)C2C(C#N)(C#N)C3(C#N)C#N)cc1 (centres undefined)	79	-
Cc1ccc(C)c(N2CCN(C(=O)c3c(C)sc4ccn(C)c(=O)c34)CC2)c1	91.5	-
COc1ccc(N2COc3ccc(OC)cc3C2)cc1	53.0	-
Cc1ccc(S(=O)(=O)N2CCC(=O)N(CCOCc3cccc(C(F)(F)F)c3)CC2)cc1	-	-
O=C(c1ccc(-c2ccsc2)nc1)N1CCCC1	-	-
Cc1ccccc1Cn1c(CN2CCC(C(=O)NCc3ccco3)CC2)cc2ccccc21	86	-

Screening data from PubChem.
